{"source": "PubChem BioAssay", "data": [{"target": "NADPH oxidase 5 (Homo sapiens) (UniProt Q96PH1)", "sequence (Q96PH1 whole entry, looked up)": "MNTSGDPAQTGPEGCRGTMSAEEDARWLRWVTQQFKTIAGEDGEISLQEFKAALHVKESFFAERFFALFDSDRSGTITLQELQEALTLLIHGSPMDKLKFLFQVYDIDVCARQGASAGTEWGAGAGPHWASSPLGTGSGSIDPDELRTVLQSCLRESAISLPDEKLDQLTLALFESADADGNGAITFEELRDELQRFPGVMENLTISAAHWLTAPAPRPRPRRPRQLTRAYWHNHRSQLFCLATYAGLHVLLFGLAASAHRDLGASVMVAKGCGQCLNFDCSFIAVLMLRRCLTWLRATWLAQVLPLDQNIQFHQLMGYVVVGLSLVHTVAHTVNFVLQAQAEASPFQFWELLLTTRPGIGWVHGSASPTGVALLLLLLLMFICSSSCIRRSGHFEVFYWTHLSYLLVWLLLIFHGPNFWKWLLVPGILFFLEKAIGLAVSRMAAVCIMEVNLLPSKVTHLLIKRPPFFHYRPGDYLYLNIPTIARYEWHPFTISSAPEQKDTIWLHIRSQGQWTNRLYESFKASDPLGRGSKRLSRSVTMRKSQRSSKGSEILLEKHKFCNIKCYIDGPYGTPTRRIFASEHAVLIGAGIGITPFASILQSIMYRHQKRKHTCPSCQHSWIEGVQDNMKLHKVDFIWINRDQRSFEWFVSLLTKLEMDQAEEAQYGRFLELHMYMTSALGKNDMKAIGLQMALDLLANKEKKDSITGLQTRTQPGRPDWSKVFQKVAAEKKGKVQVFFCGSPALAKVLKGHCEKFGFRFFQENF", "test": "compounds shifting NOX5 Amplex Red fluorescence – cell-based, HEK293-NOX5, NOX inhibitor project, primary screen (AID 1161)", "details": "HEK293-NOX5, ionomycin, 45 min, higher = more signal", "values": [{"compound": "NC(=O)NCC#Cc1ccc2c(c1)[C@]1(C(=O)N2)[C@H](c2ccc(O)cc2)N2[C@H](c3ccccc3)[C@H](c3ccccc3)OC(=O)[C@H]2[C@@H]1C(=O)O", "z-score": -0.305}, {"compound": "COc1cc(Br)cc(C(O)C2C=CC3C(=O)N(C)C(=O)C3N2N2CCCCC2)c1OC", "note": "(stereo not given)", "z-score": -0.637}, {"compound": "COc1ccc(CCNC(=O)[C@@H]2c3ccccc3C(=O)N(Cc3ccccc3Cl)[C@H]2c2ccc(CO)cc2)cc1", "z-score": -2.46}, {"compound": "CCCCN1CC=CC23O[C@@H]4C=CCCOC(=O)C4[C@H]2C(=O)N(CCCCCCO)[C@@H]3C1=O", "note": "(stereo not given in full)", "z-score": 1.85}, {"compound": "CCOC(=O)C[C@H]1[C@H](OC(=O)c2ccc(C(=O)c3ccccc3)cc2)[C@@H](NC(=O)c2ccccc2)c2cc(OCCCO)ccc2N1C(=O)c1ccc2ccccc2n1", "z-score": 1.94}, {"compound": "C=CCOC(=O)[C@H]1[C@@H]2C(=O)O[C@@H](c3ccccc3)[C@@H](c3ccccc3)N2[C@@H](c2ccc(OCCOC(=O)[C@H]3C[C@H]4C(=O)N[C@@H](CCCC[N+](C)(C)C)C(=O)N4[C@H]3c3ccc(O)cc3)cc2)[C@]12C(=O)Nc1ccc(I)cc12", "z-score": 0.895}, {"compound": "CC(CO)N1C(=O)[C@@H]2C3C(=O)OCCC/C=C\\[C@H]3OC23C=CCN(C(C)(C)C)C(=O)[C@@H]13", "note": "(stereo not given in full)", "z-score": 0.886}, {"compound": "CC1CC/C=C\\[C@H]2OC34C=CCN(C(C)(C)C)C(=O)[C@H]3N(C(C)CO)C(=O)[C@@H]4C2C(=O)O1", "note": "(stereo not given in full)", "z-score": 1.65}, {"compound": "COc1ccc(C#Cc2ccc3c(c2)[C@]2(C(=O)N3)[C@H](C(=O)Nc3nc4ccccc4s3)[C@H]3C(=O)O[C@H](c4ccccc4)[C@H](c4ccccc4)N3[C@@H]2c2ccc(O)cc2)cc1", "z-score": -2.5}, {"compound": "C=CCC(OC(C)=O)[C@@H]1[C@@H](N(Cc2ccc(-c3ccccc3)cc2)C(=O)Cc2ccc(OC)cc2)c2cc(OCCCO)ccc2N1C(=O)Cc1ccc2ccccc2c1", "note": "(stereo not given in full)", "z-score": 1.35}, {"compound": "CN1C(=O)C2C=CC(C(O)C#Cc3ccccc3)N(N3CCCCC3)C2C1=O", "note": "(stereo not given)", "z-score": -0.26}, {"compound": "C=CC(=C)[C@H]1Oc2ccccc2S(=O)(=O)N2CCC[C@@H]12", "z-score": -1.38}, {"compound": "C=CCC(OC(C)=O)[C@@H]1[C@@H](N(Cc2ccc(-c3cccc(C(F)(F)F)c3)o2)C(=O)c2ccc(C)cc2)c2cc(OCCCO)ccc2N1C(=O)Cc1ccc2ccccc2c1", "note": "(stereo not given in full)", "z-score": 1.51}, {"compound": "COCCOC(=O)N1C(=O)[C@@]2(c3cc(C#CCC(C(=O)OC)C(=O)OC)ccc31)[C@H](C(=O)N1CCN(c3ncccn3)CC1)[C@H]1C(=O)O[C@H](c3ccccc3)[C@H](c3ccccc3)N1[C@@H]2c1ccccc1OCCO", "z-score": 1.3}, {"compound": "CC(C)=CCCC(C)=CC(O)C1C=CC2C(=O)N(C)C(=O)C2N1Nc1ccccc1", "note": "(stereo not given)", "z-score": -1.98}]}]}
